MARV entry inh – Marburg virus entry inhibition. Potency, µM (doses to about 37.8 µM), for inactives: at the top dose activity change, negative = inhibition, usual class: inhibitors. 300,000 tested, 1.8% active. AID 540276. Marburg virus pseudotyped entry inhibition, cell reporter; calls by dose curve; tested in HEK293 cells; note: potency is the fitted concentration of half-maximal effect; % is set by controls: 0 for no effect and ±100 for the full control effect
LASV entry inh – Lassa virus entry inhibition; Lassa virus pseudotype entry inhibition, cell reporter; Potency, µM (top dose mostly 37.9 µM), without a hit: at the highest dose activity change, negative = inhibition, hits mostly inhibitors; 300,000 tested, 1.2% active; AID 540256; calls by dose curve; tested in HEK293 cells; note: potency is the fitted concentration of half-maximal effect; % is set by controls: 0 for no effect and ±100 for the full control effect; nearly all actives have a fitted effect of over 50% in size
FMDV inh – blocks foot and mouth disease virus | 410,000 tested, 1.2% active | AID 1159524 | Potency, µM (highest dose often 57.9 µM), without a hit: at the top dose activity change, negative = inhibition, actives largely listed as inhibitors | FMDV antiviral cell-based qHTS; calls by dose curve; tested in HEK293T cells; note: read-out not given here; potency is the fitted concentration of half-maximal effect; % is set by controls: 0 for no effect and ±100 for the full control effect; nearly all actives have a fitted effect of over 45% in size
SARS PLP yeast – SARS-CoV PLP inhibition in yeast; S. cerevisiae expressing SARS-CoV PLpro, growth rescue; Potency, µM (titrated, usually from 32.9 µM), inactives show at the highest dose activity, positive = growth rescue, most hits filed as activators; 330,000 tested, 0.19% active; AID 485353; calls by dose curve; note: potency is the fitted concentration of half-maximal effect; 0% is about no effect; nearly all actives have a fitted effect of over 55% in size
HCV inh – blocks hepatitis C virus | Huh7.5.1 HCVcc-Cre infection, luciferase reporter, 44 h | Potency, µM (top dose mostly 41.8 µM), without a hit: top-dose activity change, negative = inhibition, usual class: inhibitors | 340,000 tested, 3.4% active | AID 651820; active = well fitted inhibition curve with a large enough effect; inconclusive = small, poorly fitted or top-dose-only effect, or another doubt; inactive = no such curve, though single readings can be large or run the other way; note: potency is the fitted concentration of half-maximal effect; % is set by controls: 0 for no effect and ±100 for the full control effect
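Reporter virus HCVcc-Cre (~0.5 moi) infects cells exposed to compound; seeding density 1,000 cells/well with 4 h settling beforehand. Luminescence, 15 sec read, taken 44 h post-infection following a 15 min RT substrate incubation.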
HCMV inh – human cytomegalovirus inhibition; activity change, negative = inhibition, % at 57.5 µM; AID 1259415; HFF cells, HCMV-luciferase reporter, 72 h; stronger effect = lower value; 410,000 tested, 4.5% active; in the data active = activity change below about -60%; inconclusive = no clear call, values can overlap the other calls; inactive = above about -39%; note: % is set by controls: 0 for no effect and ±100 for the full control effect
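HFF cells seeded 16 h at 37C, treated with compounds, infected with luciferase-reporter HCMV at MOI 1 PFU/cell; luciferase read at 72 h post infection, normalized to buffer-only and Salinomycin controls.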
* marks the source's active call; other numbers are inactive results; ? = inconclusive; nt = no result shown; ! = repeats disagree; [ ] = another dose, or the depositor's remark. The list is not random: actives were taken first. Their share in the collection is about 8%.

SMILES	MARV entry inh	LASV entry inh	FMDV inh	SARS PLP yeast	HCV inh	HCMV inh
CC(=O)N1CCc2cc(S(=O)(=O)C(C)CC(=O)Nc3ccc(Br)c(C)c3)ccc21 (stereo unspecified)	nt	17%[46.1 µM]	-20%	nt	nt	-18
O=C(/C=C/c1cccs1)Nc1nc(-c2ccccc2)cs1	?	8%	-47%	-1%	22µM*	-15
COC(=O)C(/C=C/c1ccccc1)(c1cn(C)c2ccccc12)C(Nc1ccccc1)c1ccccc1 (stereo unspecified)	nt	nt	nt	nt	nt	28
Clc1ccc(-n2ncc3c(NCCCn4ccnc4)ncnc32)cc1	?	?	31%	-12%	11µM*	41
CC(C)CNc1cccc2c1S(=O)(=O)N(Cc1ccc(F)cc1)[C@@H](C)[C@H](c1ccccc1)O2	nt	nt	nt	nt	nt	-1
COc1ccc(NC(=O)c2nnn(Cc3ccccc3C)c2N)c(OC)c1	0%[46.1 µM]	-3%[46.1 µM]	-4%	nt	nt	-11
COC(=O)c1[nH]c2c(c1C)C(=O)CC(c1cccs1)C2 (stereo unspecified)	?	?	-4%	-2%	?	-76*
CCOC(=O)c1c(N)n(-c2ccc(Cl)c(Cl)c2)c2nc3ccccc3nc12	-1%[46.1 µM]	11%[46.1 µM]	-22%	nt	nt	?
CCN(CC)C(=O)c1ccc(-c2nnc(OC)c3ccccc23)cc1	-9%[46.1 µM]	-2%	-9%	2%	-1%	-66*
Cc1c(CCNC(=O)c2ccc(C(C)(C)C)cc2)sc2nc(-c3ccc(F)cc3)nn12	nt	1%[46.1 µM]	-1%	nt	nt	-31
CC(C)(C)c1ccc(C(=O)Nc2ccc(S(N)(=O)=O)cc2)cc1	2%[46.1 µM]	?	-22%	3%	22µM*	-37
O=C(Nc1ccc(Oc2ccccc2)cc1)c1csc([C@@H]2O[C@H](CO)[C@H](O)[C@H](O)[C@H]2O)n1	nt	nt	-4%	nt	nt	-4
Cc1ccc(N2C(=O)NC(=O)/C(=C\c3cc(C)n(-c4sc5c(c4C#N)CCCC5)c3C)C2=O)cc1	2.5µM*	?	?	-9%	-3%	-19
Fc1ccc(-n2cc(-c3ccccc3)c3c(NN4CCOCC4)ncnc32)cc1	?	?	0%	-1%	?	?
CCOC(=O)c1cc2c(=O)n3ccccc3nc2n(Cc2ccco2)c1=NC(=O)c1cccc(F)c1	-29%[46.1 µM]	0%[46.1 µM]	19%	nt	nt	-13
CCC1=Nc2cc(C(=O)NCc3ccco3)ccc2Sc2ccccc21	-13%	?	7%	-32%	?	-3
CCCN(CCC)C(=O)c1c[nH]c2ccc(S(=O)(=O)N(C)c3ccc(OCC)cc3)cc2c1=O	nt	7%[46.1 µM]	3%	nt	nt	?
CCc1ccc(-c2nc(CSCC(=O)N3CCN(c4ccccn4)CC3)c(C)o2)cc1	-82%	?	20µM*	-10%	16µM*	-18
COc1ccc(Cl)cc1C1CC(=O)Nc2cc3c(cc21)OCCO3 (stereo unspecified)	?	-35%[46.1 µM]	-1%	nt	nt	-92*
COc1ccccc1N(CC(=O)NCc1ccccn1)S(C)(=O)=O	-1%	3%	nt	-4%	1%	-66*
CCC(C)(C)NC(=O)c1ccc(S(=O)(=O)N(C)c2ccccc2OC)cc1	-20%	-19%	-17%	nt	?	29
COc1ccc2[nH]cc(CCNc3ncncc3-c3ccc4c(c3)OCO4)c2c1	nt	nt	20µM*	nt	nt	nt
Cc1ccc(CNC(=O)CCSCc2cccc(F)c2)cc1	nt	nt	-7%	-3%	-6%	-62*
COc1ccccc1CNCC(=O)Nc1cc(S(=O)(=O)N2CCOCC2)ccc1Cl	?	?	25µM*	3%	?	-21
COC(=O)[C@](O)(c1ccc(NC(=O)c2ccco2)c(OC)c1)C(F)(F)F	6%[46.1 µM]	nt	nt	nt	nt	nt
SMILES	MARV entry inh	LASV entry inh	FMDV inh	SARS PLP yeast	HCV inh	HCMV inh
CCC1=C(c2ccc(C)cc2)S(=O)(=O)N=C1N1CCC(C(=O)NCCc2ccc(Cl)cc2)CC1	?	nt	-17%	nt	nt	-87*
CCCCN(C=O)c1c(CC)nc2c(OCc3ccc(Cl)cc3)cccn12	nt	nt	-30%	nt	nt	-3
COc1cc2nc(Cl)nc(N3CCCCC3)c2cc1OC	?	?	-28%	-2%	-24%	15
COc1ccccc1C1c2ccc3ccccc3c2Oc2ncn(CCN(C)C)c(=N)c21 (stereo unspecified)	2.8µM*	?	-31%	-4%	13µM*	-101*
CCOc1cc(/C=C2\COc3ccccc3C2=O)cc(Br)c1OCC(=O)N(C)C	?	?	10µM*	-59%	?	-39
Cc1ccccc1OCCC(=O)N(Cc1ccccc1)c1c(N)n(Cc2ccccc2)c(=O)[nH]c1=O	4%	11µM*	0%	-10%	?	nt
Cc1ccc(CNC(=O)c2ccc3nc4[nH]c5ccccc5c4nc3c2)cc1	-15%	-6%	nt	-2%	4%	-102*
CC1=Nc2cc(C(=O)NC(C)C)ccc2Sc2ccc(C)cc21	?	3%[46.1 µM]	-18%	nt	nt	-77*
C=C1CCC(OC(C)=O)/C(C)=C/CC2[C@H]1CC2(C)C (stereo partly specified)	nt	nt	-13%	nt	nt	nt
COc1ccc(CN=C2NN=C(c3ccc(Cl)cc3)CS2)cc1	23%[46.1 µM]	2%	53%	-1%	-1%	-28
N#Cc1ccc(C(c2nnnn2C2CCCC2)N2CCC(Cc3ccccc3)CC2)cc1 (stereo unspecified)	-28%	-4%	-11%	3%	-2%	-91*
COc1ccc(-c2oc3cc(O)c(OC)c(O)c3c(=O)c2OC)cc1O	?	?	20%	nt	3%	-62*
CCOC(=O)c1c(C)n(-c2ccc(OC)cc2)c2ccc(O)c(CN(C)C)c12	nt	nt	?	-3%	?	?
CCN(CC)CCNC(=O)c1c(C)oc2ncn(C)c(=O)c12	nt	14%[46.1 µM]	-8%	nt	nt	19
CC(=O)Nc1ccc2c3c(cccc13)C(=O)N(c1ccccc1)C2=O	10%[46.1 µM]	-16%[46.1 µM]	19%	-1%	-6%	-60*
O=C(CSc1ccc2c(c1)OCCO2)Nc1ccc(Br)cn1	22%	0%	-21%	?	?	31
CCOc1ccccc1N1CCN(C(=S)NCc2ccccc2)CC1	?	?	11%	1%	13%	-88*
COc1ccc2nc(C)cc(Nc3ccc(N4CCN(C)CC4)cc3)c2c1	nt	nt	-10%	1%	10µM*	-102*
O=C1NC[C@H](CCCCN2CCN(CCc3ccc(O)cc3)C(=O)C2=O)N(CCc2ccc(O)cc2)C1=O	nt	nt	-19%	nt	nt	-7
O=C(Oc1c(CN2CCOCC2)cc(Cl)c2cccnc12)c1ccccc1	?	?	-29%	?	?	-96*
Cc1cc(O)c(C)c(O)c1/C=N/NC(=O)c1cccnc1	10µM*	?	36%	0%	13µM*	-97*
CCOc1ccc(/C=C/c2nc3ccccc3n2S(=O)(=O)c2cccc(Cl)c2)cc1	?	-2%[46.1 µM]	-16%	nt	nt	-80*
COc1cccc(Nc2sc(C(=O)c3ccc(F)cc3)c(N)c2C(=O)NCc2ccc(Cl)cc2)c1	nt	5%[46.1 µM]	-18%	nt	nt	27
Cc1ccc(-n2cc(S(=O)(=O)c3ccc(C)cc3)[nH]c2=O)cc1	0%[46.1 µM]	5%	26%	-2%	7%	-30

Source: PubChem BioAssay
